# The list is not random: actives were taken first. Their share in the collection is about 3.5%.
# GDH-TPI inh – GDH-TPI coupling enzyme inhibitors, primary screen, artefact control for M. tuberculosis FBA inhibitor project, biochemical, absorbance, full deck; GDH-TPI coupled enzyme counterscreen, NADH absorbance; inhibition, % at 4.8 µM; 360,000 compounds, 1.2% hits; AID 588335, 2011; in the data active means inhibition above about 30%;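 further: 0% = DMSO wells and 100% = wells lacking the enzyme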
# Rv3671c protease – Rv3671c serine protease inhibitors, primary screen, biochemical, fluorescence polarization, M. tuberculosis H37Rv. inhibition, % at 5.96 µM. 320,000 compounds, 0.048% hits. AID 2606, 2010; in the data active means inhibition above about 38%;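 further: extracellular domain of Rv3671c used as enzyme; 0% = enzyme with DMSO and 100% = no enzyme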
# UGM FP inh – M. tuberculosis UGM enzyme inhibitors, primary screen, biochemical, fluorescence polarization, single point; purified UGM, fluorescence polarization probe displacement; 320,000 compounds, 0.06% hits; AID 504406, 2011; inhibition, % at 10 µM; in the data active means inhibition above about 10%, passing the limit was not always enough
# Target sequence (P9WIQ1 whole entry, looked up): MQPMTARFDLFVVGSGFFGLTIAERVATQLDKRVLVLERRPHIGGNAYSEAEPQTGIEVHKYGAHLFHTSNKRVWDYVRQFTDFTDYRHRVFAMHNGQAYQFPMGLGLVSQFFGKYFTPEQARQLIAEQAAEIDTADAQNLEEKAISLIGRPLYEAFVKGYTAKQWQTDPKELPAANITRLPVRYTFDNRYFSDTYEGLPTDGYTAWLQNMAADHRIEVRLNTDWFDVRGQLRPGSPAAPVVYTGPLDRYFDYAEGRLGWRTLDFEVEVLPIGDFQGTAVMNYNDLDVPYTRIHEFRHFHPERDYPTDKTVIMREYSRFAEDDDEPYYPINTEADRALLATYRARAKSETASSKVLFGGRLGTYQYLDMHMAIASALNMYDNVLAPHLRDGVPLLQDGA
# Mtb FBA inh – Mtb FBA enzyme inhibitors, primary screen, biochemical, fluorescence, strain H37Rv. Fructose-bisphosphate aldolase (Mycobacterium tuberculosis (strain ATCC 25618 / H37Rv)), …. 360,000 compounds, 2.3% hits. inhibition, % at 1 µM. AID 588726, 2011. purified M. tuberculosis FBA, fluorescence read-out; in the data active means inhibition above about 27%;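 further: 0% = vehicle and 100% = reference inhibitor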
# * = called active by the depositor; . = no result given; + = active, no number.
SMILES,GDH-TPI inh,Rv3671c protease,UGM FP inh,Mtb FBA inh
CCNC(=O)C1CCCN(C(=O)c2cccs2)CC1 (stereo unspecified),-3.6,.,.,-3.6
C/C(=N\NC(=O)c1ccc(NS(=O)(=O)c2cccs2)cc1)c1ccncc1,31.7*,-0.8,1.3,0.5
CN1/C(=C\C=N\NC(=O)c2ccc(O)cc2)C(C)(C)c2ccccc21,39.5*,-149.4,0.7,-3.8
COc1ccc(C(=O)c2oc3ccc(OC)cc3c2NC(C)=O)cc1,10.7,0.4,.,-0.7
Cc1cc(C)nc(NC(=O)/C=C/c2cccs2)c1,47.4*,-5.0,-0.8,-3.8
O=C(N/N=C/c1cccc(Br)c1)c1ccc(Cn2cc(Br)cn2)o1,6.3,-27.0,-0.6,-0.4
COc1ccc(/C=C2\N=C(C)OC2=O)cc1[N+](=O)[O-],7.8,8.7,-1.9,0.0
O=[N+]([O-])c1ccc(S(=O)(=O)Nc2ccccn2)cc1,6.4,-1.3,-2.2,-3.8
Cc1cc(=O)oc2cc(OC(=O)c3ccco3)ccc12,-2.5,.,.,193.8*
COc1cccc(N(CC(=O)N2CCCCCC2)S(C)(=O)=O)c1,-9.8,-5.2,0.6,1.4
Cc1cc(C)n2nc(N)nc2n1,5.0,.,.,1.2
Cc1ccc2[nH]c3c(=O)n(N)c(=O)[nH]c3c2c1,10.3,-4.4,-0.9,119.2*
O=C(/C=C/c1ccccc1)Nc1ccc(NC(=O)c2cccs2)cc1,34.7*,-4.0,4.4,-2.8
N#Cc1cc2c(=O)n3ccccc3nc2n(CCCN2CCOCC2)c1=O,13.8,9.4,5.2,+
Cc1ccc(C(=O)c2ccccc2C(=O)Nc2ccccc2)cc1,2.7,-2.9,-0.5,-1.1
CCOC(=O)C1=C[C@@H](C(C)C)N(S(=O)(=O)c2ccc(C)cc2)[C@H]1c1ccc(C(F)(F)F)cc1,.,.,.,0.8
CCCC(=O)NC(c1ccco1)c1cc(Cl)c2cccnc2c1O (stereo unspecified),0.0,9.4,6.0,-0.1
CC(=O)Nc1ccc(OS(=O)(=O)c2c(C)cc(C)cc2C)cc1,-6.8,-8.5,1.1,-2.8
NS(=O)(=O)c1ccc(NC(=O)/C=C/c2cccs2)cc1,72.5*,-0.1,6.1,0.0
Cn1c(/C=C/c2ccc(Cl)cc2)nc2ccccc2c1=O,37.1*,-9.2,2.3,0.2
Nc1nc(NCc2ccc(Cl)cc2)nc(NCCO)c1[N+](=O)[O-],37.5*,5.4,6.2,-1.7
COc1cc(/C=C(\C#N)C(=O)NCc2ccccc2)ccc1OCc1ccc(C(=O)O)cc1,59.3*,-11.2,2.5,-5.1
Cc1oc2c(c(C)cc3oc(=O)c(CC(=O)NCC(=O)NCC(=O)O)c(C)c32)c1C,4.6,-15.2,1.3,23.7
CCOc1ccc2[nH]c3c(NCCN(C)C)ncnc3c2c1,-1.4,-10.9,1.9,16.1
Cc1noc(C)c1S(=O)(=O)Nc1ccc2c(c1)C(=O)N([C@H](C)CO)C[C@H](C)[C@@H](CN(C)C(=O)CCCN(C)C)OCCCC[C@@H](C)O2,6.2,.,.,0.1
SMILES,GDH-TPI inh,Rv3671c protease,UGM FP inh,Mtb FBA inh
Cc1ccc(-n2nc(C)c3c(C)c(CCC(=O)NCCCOC(C)C)c(C)nc32)cc1,9.6,.,-3.6,25.0
COc1ccc(Oc2coc3cc(O)ccc3c2=O)cc1,44.8*,.,-1.8,17.5
CCCC(=O)Nc1nnc(SCC(=O)Nc2ccc3c(c2)OCO3)s1,4.3,-7.5,0.6,1.2
CN(C)c1ccc(C=O)c(Oc2ccccc2)c1,37.8*,.,.,-1.8
CCN(CC)c1ccc(/C=N/NC(=O)Nc2ccccc2)cc1,32.2*,1.3,1.2,15.4
COc1nc(NCCc2ccc(OC)c(OC)c2)nc(OC)n1,9.0,-1.8,-0.7,-0.1
Cc1cccn2c(=O)c3cc(C(=O)NCC4CCCO4)c(=N)n(C4CCCC4)c3nc12 (stereo unspecified),10.9,4.0,1.3,+
CO[C@H]1C=CO[C@@]2(C)Oc3c(C)c(O)c4c(O)c(c(C=NN5CCN(C)CC5)c(O)c4c3C2=O)NC(=O)C(C)=CC=C[C@H](C)[C@H](O)[C@@H](C)[C@@H](O)[C@@H](C)[C@H](OC(C)=O)[C@@H]1C,40.1*,-9.3,-1.0,-13.3
NC(=O)c1ccccc1N=Cc1cccnc1,-0.4,3.7,-1.2,19.6
Clc1ccc(-c2nc3ncccn3c2Cl)cc1,13.9,6.0,-0.1,+
COc1cc(/C=C2/SC(=O)NC2=O)ccc1OCc1ccccc1,43.1*,2.0,-1.7,-1.0
O=C(COC(=O)c1ccc([N+](=O)[O-])cc1Cl)Nc1cccnc1Cl,8.7,-3.7,-2.0,3.8
COc1cc(/C=N/n2nnnc2N)ccc1O,43.6*,0.4,-0.1,2.3
CCOC(=O)CC1C(=O)NCCN1C(=O)c1cc2c(=O)n3cccc(C)c3nc2s1 (stereo unspecified),12.0,5.3,0.3,162.5*
CCC(C)NC(=O)c1cc2cc3ccc(OC)cc3nc2s1 (stereo unspecified),27.4,-4.0,-3.5,109.7*
